Test results: PubChem BioAssay AID686978 (National Center for Advancing Translational Sciences (NCATS), 2013)
Hit rate of the full screen: of about 420,000 compounds, about 64,000 (15%) were called active. Inconclusive results (about 27%) are left out. These entries were drawn from the full list. Values without a mark were called inactive. Calls follow the shape of the dose curve; as a rule, active = well fitted inhibition curve with a large enough effect; inconclusive = small, poorly fitted or top-dose-only effect; inactive = flat fitted curve, though single readings scatter.

Assay: qHTS for Inhibitors of human tyrosyl-DNA phosphodiesterase 1 (TDP1): qHTS in cells in absence of CPT; also: nearly all actives have a fitted effect of over 55% in size
Details: DT40 Tdp1-/- hTDP1 cells, no CPT, ATP luminescence, 48 h; activity change, negative = growth inhibition: at 46.2 µM (top of the series)
In short: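 Readout: luminescence from CellTiter-Glo after 30 min in the dark at RT. Cells: DT40 Tdp1-/- with stable hTDP1, 400/well. Exposure: compounds alone, ≥48 hr, 37 °C.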
% is scaled to controls: 0 for no effect and ±100 for the full control effect; potency is read from the fitted curve at half-maximal effect.

| Structure (SMILES) | activity change, negative = growth inhibition [%] | Potency |
| --- | --- | --- |
| Cc1ccc(CNC(=O)CC2Sc3ccccc3NC2=O)cc1 (stereo unspecified) | -2.06 |  |
| COC(=O)C1=C(C(=O)OC)C(c2cc([N+](=O)[O-])ccc2O)c2sc(=O)[nH]c2S1 (stereo unspecified) | 3.48 |  |
| CCC(C)N(C(=O)Cn1nc(C)c([N+](=O)[O-])c1C)C1CCS(=O)(=O)C1 (stereo unspecified) | -0.177 |  |
| O=C(c1snnc1-c1ccccc1)N1CCOCC1 | 7.46 |  |
| COc1ccc2ccccc2c1CNCc1ccccn1 | -28.3 |  |
| COc1ccccc1C1C2=C(COC2=O)Nc2cc3c(cc21)OCO3 (stereo unspecified) | 8.9 |  |
| S=C(Nc1ccc(Cl)cc1Cl)N1CCCC1 | 13.4 |  |
| CC(=O)O[C@]1(C(C)=O)CC[C@H]2[C@@H]3CCC4=CC(=O)CC[C@]4(C)[C@@]3(F)[C@@H](O)C[C@@]21C | -9 |  |
| O=c1c2c(nc3cc(-c4cccc(Cl)c4)[nH]n13)CCCC2 |  | 20.6 µM (active) |
| CCc1ccc(-c2cc3c(=O)n(CC(=O)NCCCN4CCN(Cc5ccccc5)CC4)nc(C)n3n2)cc1 |  | 16.4 µM (active) |
| O=C(CSc1ncnc2scc(-c3ccccc3)c12)NCc1ccc2c(c1)OCO2 | 4.66 |  |
| CC(Sc1nc2c([nH]c3ccccc32)c(=O)n1C)c1ccccc1 (stereo unspecified) |  | 18.4 µM (active) |
| CC(=O)Cc1nsc(NC(=O)c2ccc(COc3ccc(C)cc3)o2)n1 | 1.76 |  |
| COc1ccc(-n2ncc3c2CC(C)(C)CC3NC(=O)CCc2c(C)noc2C)cc1 (stereo unspecified) | -10.3 |  |
| Cc1ccc(-c2nnc3ccc(SCC(N)=O)nn23)cc1 | -27 |  |
| Cc1ccc(-n2c3nc(=O)[nH]c(=O)c-3cc3c(Cl)cccc32)cc1 |  | 0.731 µM (active) |
| O=C(CCN1C(=O)c2ccncc2C1=O)Nc1cc(F)ccc1F | 2.57 |  |
| CCCCN(C(=O)C1=NN(c2cc(C)ccc2C)C(=O)CC1)c1c(N)n(CCC)c(=O)[nH]c1=O | 21.6 |  |
| COC(=O)c1sc(NC(=S)NC(=O)c2ccc(C)cc2)nc1C | -26.1 |  |
| Cc1occc1-c1nnc(SCC(=O)NC2(C#N)CCCC2)n1C | -12.1 |  |
| COc1ccc(Cl)cc1NC(=O)CCN1CCOCC1 | -5.12 |  |
| CSC(=S)N/N=C/c1c[nH]c2ccccc12 |  | 0.92 µM (active) |
| Brc1ccccc1/C=N/Nc1nc2ccccc2o1 | -21.9 |  |
| S=C1SCN(CCN2CCOCC2)CN1Cc1ccccc1 |  | 3.16 µM (active) |

| Structure (SMILES) | activity change, negative = growth inhibition [%] | Potency |
| --- | --- | --- |
| CCc1nc(-c2cc(S(=O)(=O)N3CCN(c4ccc(OC)cc4)CC3)ccc2OC)no1 | -7.81 |  |
| CCOC(=O)C1(C)NC(c2ccco2)C2C(=O)N(c3ccccc3)C(=O)C21 (stereo unspecified) | 4.49 |  |
| COc1ccc(CC(=O)Nc2nc3n(n2)C(c2ccccc2)CC(=O)N3)cc1OC (stereo unspecified) | -18.7 |  |
| CCN(C(=O)COC(=O)c1sccc1C)c1c(N)n(Cc2ccccc2)c(=O)[nH]c1=O | -24.8 |  |
| COc1ccc(CN2CCN(Cc3cn(C)nc3-c3ccccc3)CC2CCO)c(C)c1C (stereo unspecified) |  | 18.4 µM (active) |
| CCC(C)c1ccc(NC(=S)N2CCCC2)cc1 (stereo unspecified) |  | 10.3 µM (active) |
| COc1ccccc1-c1n[nH]nc1C1=CC(=O)CC(C)(C)C1 | -0.842 |  |
| CCOC(=O)c1cnc(SCC(=O)Nc2ccccc2C(=O)OC)nc1N |  | 23.1 µM (active) |
| CCOC(=O)N1CCC(Nc2c(NCCCN3CCN(c4ccc(OC)cc4)CC3)c(=O)c2=O)CC1 | 6.14 |  |
| Cc1nn(-c2ccc(N3CCCCC3)nn2)c(C)c1CCC(=O)NCc1ccccc1F | -9.4 |  |
| Cc1ccc(C(=O)CCC(=O)N(C)CC(=O)Nc2c(Cl)cccc2Cl)cc1 | -20.5 |  |
| O=c1[nH]c(-c2ccccc2)c(-c2ccccc2)[nH]1 | -27.8 |  |
| COc1ccc(NC(=O)Cn2cc(C(=O)c3ccncc3)c(=O)c3cc(C)ccc32)cc1Cl | -7.3 |  |
| CCOc1ccc(Nc2ncnc3scc(-c4ccc(OC)cc4)c23)cc1 |  | 18.4 µM (active) |
| COc1ccc(-n2ccn(CC(=O)Nc3ccc(C)c(C)c3)c(=O)c2=O)cc1OC | 8.27 |  |
| CCCN(C(=O)CSc1nnnn1C)c1c(N)n(Cc2ccccc2)c(=O)[nH]c1=O | -8.42 |  |
| O=C(Nc1ccccc1)c1ccc(NC(=O)c2cccs2)cc1 | 2.02 |  |
| NNC(=O)c1ccc(COCC(F)(F)C(F)F)cc1 | -11.3 |  |
| CC(=O)NCCc1ccc(S(=O)(=O)Nc2ccc(C)c(S(=O)(=O)N3CCOCC3)c2)cc1 | -1.29 |  |
| C#CCN(C[C@@H]1[C@@H](OC(=O)NC2CC2)[C@@H](OC(=O)NC2CC2)Cn2c(=O)ccc(=O)n21)S(=O)(=O)c1ccc(C)cc1 |  | 14.6 µM (active) |
| NS(=O)(=O)c1cccnc1Nc1cccc(Cl)c1 | -28.7 |  |
| Cc1cc2ncn(CCCCOc3ccccc3)c2cc1C |  | 14.6 µM (active) |
| CCCS(=O)(=O)N1CCCC(C(=O)N2CCN(c3ccccc3)CC2)C1 (stereo unspecified) | -5.33 |  |
| O=C(O)C1=C(C(=O)O)C2CCC1C2 | 7.41 |  |

| Structure (SMILES) | activity change, negative = growth inhibition [%] | Potency |
| --- | --- | --- |
| Cc1ccc(-c2nnc(Nc3ccc(C(=O)N(C)C)cc3)c3ccccc23)cc1S(N)(=O)=O | -1.51 |  |
| COc1cccc(CN2CCC3(CC2)c2ccccc2[C@@H](NC(=O)c2ccccc2OC)[C@@H]3O)c1 |  | 16.4 µM (active) |
| CN(C)CCNC(=O)Nc1cccc(Cl)c1Cl | -9.59 |  |
| CCC1CCCCN1CCNC(=O)c1[nH]c(C)c(C(C)=O)c1C (stereo unspecified) | 1.81 |  |
| CCOCCCN(C(=O)Cn1nnc(-c2ccc(OC)c(OC)c2)n1)C(CC)C(=O)NC1CCCC1 (stereo unspecified) | -19.6 |  |
| CC1CN(CCOc2ccccc2[N+](=O)[O-])CC(C)O1 (stereo unspecified) | -23.7 |  |
| Cc1noc(C)c1COc1ccccc1C(=O)N(C)CC(=O)Nc1cccc(F)c1 | -19.2 |  |
| Cc1n[nH]c(=O)c2c(NC(=O)CSc3ccccc3F)oc(C)c12 | -3.84 |  |
| COC(=O)c1sccc1NC(=O)CC1C(=O)NCCN1C(=O)Nc1ccc(F)cc1F (stereo unspecified) | -0.938 |  |
| CC(C)(CNC(=O)CNC(=O)C1CCCCC1)N1CCOCC1 | -16.2 |  |
| O=S(=O)(NCCCN1CCOCC1)c1ccc(F)c(Cl)c1 | 17.3 |  |
| OCC1(CO)CC2(C1)CC(CO)(CO)C2 | 1.95 |  |
| O=C(Nc1ccc(S(=O)(=O)Nc2nccs2)cc1)c1cc(=O)[nH]c2ccccc12 | 13.3 |  |
| Cc1nnc(SCC(=O)Nc2ccc(S(=O)(=O)Nc3ccc(Cl)nn3)cc2)s1 | 5.6 |  |
| Cc1ccc(N2C(=O)CC(N3CCSCC3)C2=O)c(C)c1 (stereo unspecified) | 15.3 |  |
| C=CCNC(=O)COC(=O)CNC(=O)c1cc(Cl)cc([N+](=O)[O-])c1 | 2.59 |  |
| CNS(=O)(=O)c1ccc(N2CCCC2=O)c([N+](=O)[O-])c1 | -18.6 |  |
| CS(=O)(=O)N1CCN(C(=O)Cc2ccccc2)CC1 | -5.14 |  |
| O=C(NNc1c2ccccc2nc2ccccc12)c1cc2ccccc2cc1O |  | 18.4 µM (active) |
| Cc1cccc(NC(=O)CSc2nc3c(c(=O)[nH]2)CCCC3)c1C | -8.26 |  |
| O=C(Nc1ccc2c(c1)OCO2)c1cc(-c2cccc(Cl)c2)on1 | -24 |  |
| COc1ccc(CCNc2nc3c(-c4cccc(F)c4)nnn3c3ccccc23)cc1OC | -25.8 |  |
| CCOC(=O)C(Cc1ccccc1)NC(=O)CCc1c(C)nc2c(c(C)nn2-c2ccc(C)c(C)c2)c1C (stereo unspecified) | -25.1 |  |
